Test results taken from PubChem BioAssay (NCATS).
“And” between values parts separate entries of the source, which are not always exact repeats. Equal values may be shown once. Records with an inconclusive call do not appear. The source holds several records for some structures; these can differ, active in one and inactive in another. The source made the active and inactive calls. Unless noted, calls follow the shape of the dose curve; as a rule, active = well fitted curve in the direction sought with a large enough effect; inconclusive = small, poorly fitted or top-dose-only effect, or another doubt; inactive = no such curve, though single readings can be large; an effect the other way counts as inactive or inconclusive.

Key:
[1] = target: Calcium and integrin-binding protein 1 (Homo sapiens) (UniProt Q99828); assay: Primary qHTS for Identification of Calcium Integrin Binding Protein 1 (CIB1) Competitor (AID 1508620);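 also: GST tagged CIB1 binding a fluorescein labelled alphaIIb integrin peptide tracer; top concentration of the series differs between compounds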
Procedure, shortened: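 Fluorescence polarization competition: CIB1-GST (1 uM final) preincubated with compound 15 min at room temperature, then FITC-labeled alphaIIb peptide (100 nM final) added for another 15 min. Polarization read at Ex 480/Em 540.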

[2] = target: Cytochrome P450 2D6 (Homo sapiens) (UniProt P10635); assay: Cytochrome P450 family 2 subfamily D member 6 (CYP2D6) small molecule antagonists: luciferase biochemical (cell-free) qHTS assay (AID 1645840; active = well fitted curve in the direction sought with a large enough effect in the repeat runs; an effect the other way counts as inactive or inconclusive; also: nearly all actives have a fitted effect of over 55% in size; also: potency is read from the fitted curve at half-maximal effect)
Procedure, shortened: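 P450-Glo luminescent screen: recombinant CYP2D6 enzyme–proluciferin substrate mix preincubated with compound 10 min at room temperature, then NADPH regeneration added for 1 h at room temperature. Detection reagent added for 20 min; luciferin light read as relative luminescence units.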

[3] = target: Cytochrome P450 2C9 (Homo sapiens) (UniProt P11712); assay: Cytochrome P450 family 2 subfamily C member 9 (CYP2C9) small molecule antagonists: luciferase biochemical (cell-free) qHTS assay (AID 1645842; active = well fitted curve in the direction sought with a large enough effect in the repeat runs; an effect the other way counts as inactive or inconclusive; also: nearly all actives have a fitted effect of over 55% in size; also: potency is read from the fitted curve at half-maximal effect)
Procedure, shortened: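 Luminescence, after 20 min with luciferin detection reagent, reflected CYP2C9 turnover during a 1 h NADPH-driven reaction at 37C. Enzyme-substrate mix contained 0.4% bovine serum albumin and was preincubated with compound 10 min at room temperature.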

[4] = Primary qHTS for inhibitors of nuclear receptor binding SET domain protein 2 (NSD2) in an isogenic RCH-ACV NSD2 p.E1099K mutant (9B) (AID 1645876); also: nearly all actives have a fitted effect of over 70% in size; also: potency is read from the fitted curve at half-maximal effect
[5] = Primary qHTS for inhibitors of nuclear receptor binding SET domain protein 2 (NSD2) in an RCH-ACV wild type WT cells (2C) (AID 1645877); also: nearly all actives have a fitted effect of over 70% in size; also: potency is read from the fitted curve at half-maximal effect

Sequence of Cytochrome P450 2C9 (Homo sapiens) (P11712 whole entry, looked up): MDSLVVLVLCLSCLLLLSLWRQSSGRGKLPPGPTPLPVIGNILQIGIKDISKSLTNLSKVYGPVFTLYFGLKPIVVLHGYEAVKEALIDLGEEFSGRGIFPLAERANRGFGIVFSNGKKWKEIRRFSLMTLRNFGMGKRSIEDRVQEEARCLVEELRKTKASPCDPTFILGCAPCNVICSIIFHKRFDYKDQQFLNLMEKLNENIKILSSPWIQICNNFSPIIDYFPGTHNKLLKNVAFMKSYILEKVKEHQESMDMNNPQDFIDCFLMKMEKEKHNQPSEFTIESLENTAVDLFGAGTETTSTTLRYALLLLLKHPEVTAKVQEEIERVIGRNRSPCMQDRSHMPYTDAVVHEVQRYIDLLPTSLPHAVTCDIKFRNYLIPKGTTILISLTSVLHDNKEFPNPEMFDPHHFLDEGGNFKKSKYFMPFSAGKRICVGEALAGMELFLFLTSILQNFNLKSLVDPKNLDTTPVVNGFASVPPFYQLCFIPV
Sequence of Cytochrome P450 2D6 (Homo sapiens) (P10635 whole entry, looked up): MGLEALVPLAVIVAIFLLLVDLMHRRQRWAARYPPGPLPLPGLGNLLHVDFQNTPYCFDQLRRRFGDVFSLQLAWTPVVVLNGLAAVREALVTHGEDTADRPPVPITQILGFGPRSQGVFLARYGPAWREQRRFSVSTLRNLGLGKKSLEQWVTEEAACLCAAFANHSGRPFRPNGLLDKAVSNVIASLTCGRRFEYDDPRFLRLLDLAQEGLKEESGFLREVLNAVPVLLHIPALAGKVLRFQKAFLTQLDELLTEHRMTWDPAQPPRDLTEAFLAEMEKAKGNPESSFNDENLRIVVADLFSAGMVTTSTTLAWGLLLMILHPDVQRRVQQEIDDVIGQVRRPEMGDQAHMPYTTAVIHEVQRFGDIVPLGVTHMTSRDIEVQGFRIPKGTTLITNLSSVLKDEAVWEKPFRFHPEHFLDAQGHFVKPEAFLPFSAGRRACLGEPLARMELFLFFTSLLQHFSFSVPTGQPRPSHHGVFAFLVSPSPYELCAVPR
Sequence of Calcium and integrin-binding protein 1 (Homo sapiens) (Q99828 whole entry, looked up): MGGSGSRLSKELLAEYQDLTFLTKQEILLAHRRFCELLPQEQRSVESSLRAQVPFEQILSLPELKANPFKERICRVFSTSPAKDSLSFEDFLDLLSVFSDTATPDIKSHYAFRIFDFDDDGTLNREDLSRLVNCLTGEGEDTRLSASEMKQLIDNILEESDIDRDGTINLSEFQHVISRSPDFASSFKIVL

Row | SMILES | Potency [1] | Potency [2] | Potency [3] | Potency [4] | Potency [5]
1 | Cc1nc(C#Cc2ccnc(Cl)c2)c(C)n1-c1ccc(OC(F)(F)F)cc1 | inactive | 10.7 µM (active) | 8.49 µM (active) | 18.3 µM (active) | 10.3 µM (active)
2 | Fc1ccc(-n2cc(CCCCN3CCC4(CC3)OCc3ccccc34)c3ccccc32)cc1 | inactive | 0.601 µM (active) | 2.39 µM (active) | 7.28 µM (active) | 6.49 µM (active)
3 | COc1cc2ncnc(Nc3cccc(I)c3)c2cc1OC | inactive | 12 µM (active) | 13.5 µM (active) | 16.3 µM (active) | 14.5 µM (active) and inactive
4 | CC(=O)c1ccc2c(c1)[C@H](NC(=O)c1ccc(F)c(Cl)c1)[C@H](O)C(C)(C)O2 | inactive | 0.674 µM (active) | 2.68 µM (active) | inactive | inactive
5 | Cc1csc2c(N[C@@H](C)CN3CCN(S(=O)(=O)c4ccc(Cl)c(Cl)c4)CC3)ncnc12 | inactive | 0.425 µM (active) | 6.01 µM (active) | 2.9 µM (active) | 8.17 µM (active)
6 | CCC(C)CNCC(=O)N1CCC2SC=CC2C1COc1cccc(C)c1 (centres undefined) | inactive | 0.0756 µM (active) | 12 µM (active) | 23 µM (active) | 18.3 µM (active)
7 | CC(C)(O)C(=O)N1CCN(c2ccc(C(F)(F)F)c(C3=C(c4c[nH]c5ccccc45)C(=O)NC3=O)c2)CC1 | inactive | 21.3 µM (active) | 3.79 µM (active) | 1.15 µM (active) | 1.03 µM (active)
8 | CC(C)OC(=O)N1CCC(Oc2ncnc3c2cnn3-c2ccc(S(C)(=O)=O)cc2F)CC1 | inactive | inactive | 3.79 µM (active) | inactive | inactive
9 | CC(C)(C)Sc1c(CC(C)(C)C(=O)O)n(Cc2ccc(Cl)cc2)c2ccc(OCc3ccc4ccccc4n3)cc12 | inactive | inactive | 1.69 µM (active) | inactive | inactive
10 | N#CC(CCCN1CCC(O)(c2ccc(Cl)cc2)CC1)(c1ccccc1)c1ccccc1 | inactive | 0.536 µM (active) | 23.9 µM (active) | 5.15 µM (active) | 6.49 µM (active)
11 | CN1CCN(Cc2ccc(NC(=O)Cc3ccc(Oc4cc(NC(=O)C5CC5)ncn4)cc3)cc2C(F)(F)F)CC1 | inactive | 15.1 µM (active) | 19 µM (active) | 0.649 µM (active) | 0.817 µM (active)
12 | Cc1ccccc1CN1CCn2c1nc1c(c2=O)CN(Cc2ccccc2)CC1 | inactive | 13.5 µM (active) | 8.49 µM (active) | inactive | inactive
13 | C[C@@H](Nc1ncnc2[nH]c(-c3ccc(O)cc3)cc12)c1ccccc1 | inactive | 1.34 µM (active) | 1.2 µM (active) | 5.78 µM (active) and 11.8 µM (active) | 5.78 µM (active) and 10.5 µM (active)
14 | c1cc(NCCc2c[nH]c3ccccc23)cc(Nc2ccncc2)c1 | inactive | 0.477 µM (active) | 0.674 µM (active) | 7.28 µM (active) | 3.25 µM (active)
15 | CN(C)C(=O)NC1(c2ccccc2)CCN(CCC[C@]2(c3ccc(Cl)c(Cl)c3)CCCN(C(=O)c3ccccc3)C2)CC1 | inactive | 3.38 µM (active) | 21.3 µM (active) | 3.25 µM (active) | 2.9 µM (active)
16 | C#CC(=O)N(c1ccc(OC)cc1OC)C(C(=O)NCC(=O)OCC)c1cccs1 (centres undefined) | inactive | 12 µM (active) | 12 µM (active) | 0.183 µM (active) | 0.0649 µM (active)
17 | O=C(Nc1ccc(CN2CCOCC2)cc1)c1ccc(-c2cccc(Cl)c2)o1 | inactive | 15.1 µM (active) | 19 µM (active) | 16.3 µM (active) | 11.5 µM (active)
18 | COc1ccc(NC(=O)c2ccc(C(=N)N(C)C)cc2)c(C(=O)Nc2ccc(Cl)cn2)c1 | inactive | inactive | 3.79 µM (active) | inactive | inactive
19 | O=C(COc1ccc2ccccc2c1Br)Nc1cccnc1 | inactive | 0.301 µM (active) | 8.49 µM (active) | inactive | inactive
20 | Cc1noc(C)c1-c1cc(O)cc(C(O)c2ccccc2)c1 (centres undefined) | inactive | 16.9 µM (active) | 0.849 µM (active) | 0.916 µM (active) | 1.03 µM (active)
21 | Nc1nc2c(c(N3CC[C@@H](N)C3)n1)CCCc1ccccc1-2 | inactive | 3.38 µM (active) | inactive | 20.5 µM (active) | 18.3 µM (active)
22 | OC(c1ccc(-c2ccc(CN3CCN(Cc4ccncc4)CC3)cc2)c(F)c1)(C(F)(F)F)C(F)(F)F | inactive | 3.38 µM (active) | 1.34 µM (active) | inactive | inactive
23 | O=C(Nc1cccnc1)c1cc(-c2ccnc(F)c2)ccc1OCc1ccccc1 | inactive | inactive | 1.51 µM (active) | inactive | inactive
24 | Cc1c(NC(=O)OCC2COCCN2)cn2ncnc(Nc3ccc4c(cnn4Cc4cccc(F)c4)c3)c12 (centres undefined) | inactive | 21.3 µM (active) | 19 µM (active) | 14.5 µM (active) and 18.6 µM (active) | 16.3 µM (active) and 16.6 µM (active)

Row | SMILES | Potency [1] | Potency [2] | Potency [3] | Potency [4] | Potency [5]
25 | Clc1ccc(Nc2nc3ccccc3c3nc(C4CCCCC4)[nH]c23)cc1Cl | inactive | inactive | 6.01 µM (active) | 16.3 µM (active) | 16.3 µM (active)
26 | O=C1C(Cc2ccc(O)cc2)N2C(=O)CCN(C(=O)NCc3ccccc3)C2CN1Cc1cccc2ccccc12 (centres undefined) | inactive | 1.07 µM (active) | 10.7 µM (active) | 3.65 µM (active) | 5.15 µM (active)
27 | COc1ccc(Oc2c(Cl)cnn(-c3cc(C)cc(C)c3)c2=O)cc1 | inactive | inactive | 12 µM (active) | 11.5 µM (active) | 4.09 µM (active)
28 | COCc1c(Cl)ccc2c1CC[C@H]2c1ncc[nH]1 | inactive | 1.9 µM (active) | 21.3 µM (active) | inactive | inactive
29 | CC[C@H]1CN(c2nc(N)c(C(N)=O)nc2Cl)CCN1C1CCN(Cc2ccc(Cl)cc2)CC1 | inactive | 12 µM (active) | 7.56 µM (active) | inactive | inactive
30 | CCOc1ccc(CCNC(=O)c2cc3sc(Cl)cc3n2C)cc1OCC | inactive | inactive | 2.39 µM (active) | inactive | inactive
31 | Cn1nc(-c2ccc(C(F)(F)F)cc2)nc2c(=O)n(C)c(=O)nc1-2 | inactive | 0.239 µM (active) | inactive | 2.58 µM (active) | 2.3 µM (active)
32 | COC(=O)c1ccc2c(c1)[nH]c1ncnc(NCCCN3CCCCC3)c12 | inactive | inactive | inactive | 16.3 µM (active) | 16.3 µM (active)
33 | C#CCNCc1cc2cc(OCc3ccccc3)ccc2[nH]1 | inactive | 23.9 µM (active) | 3.79 µM (active) | inactive | inactive
34 | N#Cc1cnc2c(Cl)cc(NCc3cn(CCN4CCCCCC4)nn3)cc2c1Nc1ccc(F)c(Cl)c1 | inactive | 0.849 µM (active) | 3.38 µM (active) | 20.5 µM (active) | 11.5 µM (active)
35 | CN1CCC(c2cn(C)c3ccc(OS(=O)(=O)c4c(F)cccc4F)cc23)CC1 | inactive | 12 µM (active) | 9.52 µM (active) | 18.3 µM (active) | 23 µM (active)
36 | COc1ccc(CNc2nc(N(CCO)CCO)nc3c2ncn3C(C)C)cc1 | inactive | inactive | 3.79 µM (active) | 7.42 µM (active) | 5.25 µM (active)
37 | COc1cc(Br)c(S(=O)(=O)Nc2ccc(Cl)c(O[C@@H]3CCN(C)C3)c2)cc1OC | inactive | 15.1 µM (active) | 10.7 µM (active) | 12.9 µM (active) | 11.5 µM (active)
38 | Cc1cc(NC(=O)c2cccc(NC(=O)/C=C/CN(C)C)c2)ccc1Nc1nccc(-c2cccnc2)n1 | inactive | 10.7 µM (active) | 16.9 µM (active) | 4.61 µM (active) | 4.59 µM (active)
39 | CCCC(Nc1nc(-c2ccc(NC(=O)NCC)c(OC)c2)ncc1C)c1cccnc1 (centres undefined) | inactive | 5.35 µM (active) | 0.239 µM (active) | 0.183 µM (active) | 0.115 µM (active)
40 | Fc1ccc(-c2nc(C3CCNCC3)sc2-c2ccnc(NC3CC3)n2)cc1 | inactive | 6.01 µM (active) | 16.9 µM (active) | 8.17 µM (active) | 6.49 µM (active)
41 | CCOC(=O)c1cnn(-c2ccccc2)c1NC(=O)c1cc2nc(-c3ccco3)cc(C(F)(F)Cl)n2n1 | inactive | inactive | 3.38 µM (active) | inactive | inactive
42 | O=C(Nc1ccc(Cl)cc1)c1ccccc1NCc1ccncc1 | inactive | 0.169 µM (active) | 0.0379 µM (active) | 10.3 µM (active) | 18.3 µM (active)
43 | O=C(NCc1cccs1)c1cc2nc(-c3ccco3)cc(C(F)(F)Cl)n2n1 | inactive | 7.56 µM (active) | 0.301 µM (active) | inactive | inactive
44 | CC(C)c1noc(C2CCN(c3ncnc(Nc4ccc(S(C)(=O)=O)cc4F)c3[N+](=O)[O-])CC2)n1 | inactive | inactive | inactive | inactive | inactive
45 | Cc1cc(Nc2nc(-c3ccccc3)nc3ccccc23)n[nH]1 | inactive | inactive | 10.7 µM (active) | 2.9 µM (active) | 3.25 µM (active)
46 | CN(C)Cc1ccc(-c2cnn3c(-c4cccc(NC(=O)c5cccc(C(F)(F)F)c5)c4)ccnc23)cc1 | inactive | 13.5 µM (active) | 7.56 µM (active) | 3.65 µM (active) | 4.09 µM (active)
47 | CC(C)c1ccc(NC(=O)c2cccs2)c(-c2nc3ccccc3[nH]c2=O)c1 | inactive | 13.5 µM (active) | 10.7 µM (active) | – | 16.3 µM (active)
48 | CCn1c(=O)c(-c2ccc(-c3cncs3)cc2Cl)cc2cnc(Nc3ccc(N4CCN(C)CC4)cc3)nc21 | inactive | inactive | 6.01 µM (active) | 2.31 µM (active) | 2.59 µM (active)
